From PubChem BioAssay (NCI)
Compounds without any hit were thinned out: in the full panel of roughly 83,000, 20% have a hit.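 The test compound was applied at a single concentration to cells in 96-well plates for 48 hours, and percent growth was recorded.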 Values without a mark were called inactive. Calls of active or inactive are those of the source. The calls were made as follows: active = growth percent below 10; inactive = the rest.

Legend:
Experiment in all cases: NCI-60 one-dose screen, 48 h (100 = growth as untreated, 0 = no growth, -100 = all killed)
Settings in all cases: 10 µM unless noted
SR leukemia = test system: SR leukemia
RPMI-8226 leukemia = test system: RPMI-8226 leukemia
OVCAR-8 ovarian = test system: OVCAR-8 ovarian
OVCAR-4 ovarian = test system: OVCAR-4 ovarian
SK-OV-3 ovarian = test system: SK-OV-3 ovarian
IGROV1 ovarian = test system: IGROV1 ovarian
OVCAR-3 ovarian = test system: OVCAR-3 ovarian
HS 578T breast = test system: HS 578T breast
NCI/ADR-RES ovarian = test system: NCI/ADR-RES ovarian
T-47D breast = test system: T-47D breast
BT-549 breast = test system: BT-549 breast
MDA-MB-435 melanoma = test system: MDA-MB-435 melanoma
SW-620 colon = test system: SW-620 colon
MCF7 breast = test system: MCF7 breast
HCT-116 colon = test system: HCT-116 colon
HCC-2998 colon = test system: HCC-2998 colon
KM12 colon = test system: KM12 colon

| SMILES | growth (SR leukemia) | growth (RPMI-8226 leukemia) | growth (OVCAR-8 ovarian) | growth (OVCAR-4 ovarian) | growth (SK-OV-3 ovarian) | growth (IGROV1 ovarian) | growth (OVCAR-3 ovarian) | growth (HS 578T breast) | growth (NCI/ADR-RES ovarian) | growth (T-47D breast) | growth (BT-549 breast) | growth (MDA-MB-435 melanoma) | growth (SW-620 colon) | growth (MCF7 breast) | growth (HCT-116 colon) | growth (HCC-2998 colon) | growth (KM12 colon) |
| --- | --- | --- | --- | --- | --- | --- | --- | --- | --- | --- | --- | --- | --- | --- | --- | --- | --- |
| N#Cc1ccc(O)c(C2=NCC(c3cccc(Oc4ccccc4)c3)O2)c1 (stereo unspecified) | 19.7% | 28.1% | 12.9% | 18.3% | -1.44% (active) | 19.2% | 27.3% | 52.6% | 2.42% (active) | -12.5% (active) | 30.6% | 35.2% | 25.6% | 21.4% | 16.9% | 43.7% | 21% |
| O=C(COc1ccc(-c2nc3cc(Cl)c(Cl)cc3[nH]2)cc1)N=Nc1c(O)[nH]c2ccc(Cl)cc12 | 31.1% | 56% | 37% | 64.2% | 84.5% | 79.9% | 75.1% | 67.5% | 95.8% | 56.8% | 76.7% | 83.5% | 56.1% | 25.6% | 54.4% | 95.1% | 64.5% |
| CCc1ccccc1-n1c(-c2ccc(OC)cc2)cc(-c2ccc(OC)cc2)c(C#N)c1=O | 98.4% | 105% | 41.7% | 85.9% | 54% | 85.5% | 82.2% | 17.9% | 72.4% | 90.6% | 101% | 104% | 93.9% | 93% | 51.1% | 97.1% | 92.5% |
| CCn1c(SCC(=O)N/N=C(\C)c2ccc(Cl)cc2)nc2c1c(=O)n(C)c(=O)n2C | 93.4% | 103% | 99.9% | 99.8% | 109% | 96.5% | 115% | 94.4% | 102% | 98.3% | 99% | 100% | 95.1% | 95.8% | 102% | 102% | 101% |
| O=C(N/N=C/c1ccc(Cl)cc1)c1[nH]c2ccc(Cl)cc2c1-c1ccccc1 | 52.2% | -3.56% (active) | 28.8% | 41.4% | -1.75% (active) | 17.3% | -13.4% (active) | 82% | 1.79% (active) | 73.9% | 10.2% | -33.3% (active) | 37.5% | 13.5% | 7.64% (active) | 26.4% | 4.94% (active) |
| COC(=O)/C=C1/SC(=Nc2cccc(OC)c2)N(CCc2c[nH]c3ccc(O)cc23)C1=O | 0.788% (active) | 16.2% | 41.6% | 49.4% | 101% | 51.8% | 40.3% | 66.5% | 58.8% | 42.2% |  | 23.5% | 56.1% | 20.4% | 34.3% | 65.1% | 53.5% |
| O=C(O)c1ccc(-n2cc(/C=N/Nc3ccccc3)c(-c3ccc(F)cc3F)n2)cc1 | 72% | 50% | 53.3% | 80.4% | 89.1% | 52.6% | 62.3% | 68.6% |  | 35.4% | 95.2% | 45.9% | 30.1% | 41.6% | 37.7% | 81.1% | 29.3% |
| NC(=O)C(=O)c1ccccc1NC=O | 113% | 105% | 95.4% | 98.4% | 97.4% | 94.8% | 110% | 109% | 89.6% | 106% | 107% | 101% | 101% | 99.5% | 93.1% | 107% | 98.6% |
| Nc1nc(N)c(-c2ccc(Cl)c(Cl)c2)c(CBr)n1 | 62.1% | 80.2% | 75.6% | 107% | 99% | 47.5% | 106% | 91.9% | 58.2% | 91.6% | 59.7% | 49.8% | 42% | 76.7% | 42% | 71.7% | 88.7% |
| Cn1ccnc1C(=O)/C=C/c1ccc(CC(=O)Nc2cc(C(F)(F)F)cc(C(F)(F)F)c2)cc1 | 39.4% | 55% | 41% | 78.8% | 109% | 71.4% | 62.6% | 66.6% | 65.3% | 52.1% | 80.3% | 68.5% | 70.5% | 30.8% | 51.6% | 83.6% | 63% |
| C=C1C(=O)O[C@H]2[C@H]1CC/C(Cn1cc(-c3ccccc3)nn1)=C\CC[C@@]1(C)O[C@@H]21 | 3.11% (active) | -20.5% (active) | 5.7% (active) | 35.9% | 107% | 6.52% (active) | -84.3% (active) | 81.1% | 43.6% | -38% (active) | -61.1% (active) | -21.5% (active) | -79.1% (active) | -60.1% (active) | -67.1% (active) | 5.21% (active) | 56% |
| COc1cc2c(c(OC)c1OC)CCC(c1cccc(C(=O)Nc3cccc(Cl)c3)c1)O2 (stereo unspecified) | 30.5% | 39.1% | 75.1% | 70.3% | 64.9% | 63.8% | 85.3% | 80.2% | 83.8% | 36.7% | 67.5% | 82.1% | 99.2% | 73% | 74.2% | 91% |  |
| O=S(=O)(Nc1ccc(F)cc1F)c1ccc(-c2cnc(C3CC3)o2)cc1 | 10.9% | 18.1% | 38.4% | 46.8% | 45.6% | 32.6% | 13.4% | 27.4% |  | 31.9% | 17.2% | -33.8% (active) |  | 20.3% | 21.2% | 54.9% | 30.1% |
